# Measurements: PubChem BioAssay (NCI)
# “And” between values parts separate entries of the source, which are not always exact repeats. Equal entries are not always repeated. Compounds without any hit were thinned out: in the full panel of roughly 79,000, 15% have a hit. More than one record can exist for a structure, and the calls need not agree. The source made the active and inactive calls. No stated cut-off is given here; in the data, active means growth inhibition above about 70%; inactive means the rest.
# Tests used:
# [1] = NCI Yeast Anticancer Drug Screen. Data for the rad50 strain (AID 155);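 further: 0% = growth of vehicle-only cultures of the same strain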; settings: S. cerevisiae rad50 strain growth inhibition, stronger effect = higher value
# Outline: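 Cells are treated with compound, grown, and their growth is then scored against vehicle-only cultures of the same repair-deficient yeast strain.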
# [2] = NCI Yeast Anticancer Drug Screen. Data for the mec2-1 strain (AID 157); settings: S. cerevisiae mec2-1 strain, stronger effect = higher value
# Outline: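 Each compound was tested on mec2-1 yeast, a strain altered in DNA damage repair or cell cycle control. Growth inhibition is reported relative to vehicle.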
# [3] = NCI Yeast Anticancer Drug Screen. Data for the sgs1 mgt1 strain (AID 161);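 further: 0% = growth of cultures given vehicle only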; settings: S. cerevisiae sgs1 mgt1 strain, stronger effect = higher value
# Outline: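 Test agents were incubated with a DNA-repair-mutant yeast strain. Growth was then read and compared against vehicle-treated controls.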
# [4] = NCI Yeast Anticancer Drug Screen. Data for the cln2 rad14 strain (AID 165);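 further: 0% = growth equal to vehicle treated cultures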; settings: S. cerevisiae cln2 rad14 strain, stronger effect = higher value
# Outline: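 Test compounds were added to cln2 rad14 yeast cultures; inhibition of growth was then determined by comparison with vehicle treatment.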
# [5] = NCI Yeast Anticancer Drug Screen. Data for the bub3 strain (AID 167); settings: S. cerevisiae bub3 mutant strain, stronger effect = higher value
# Outline: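 Part of a panel of yeast mutants defective in DNA damage repair or cell cycle regulation. Each strain is grown with compound, and inhibition is calculated relative to solvent-treated cultures.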
# [6] = NCI Yeast Anticancer Drug Screen. Data for the mlh1 rad18 strain (AID 175); settings: S. cerevisiae mlh1 rad18 strain growth inhibition, stronger effect = higher value
# Outline: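 Inhibition values reflect reduced growth of mutant yeast versus vehicle-treated controls following compound exposure; the mutations affect DNA damage repair.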
# [7] = at 5.0 µM (retest, dose inferred, filed as 0.5)
# [8] = at 50.0 µM (retest, dose inferred, filed as 5.0)
SMILES,"growth inhibition [1, 7]","growth inhibition [1, 8]",growth inhibition ([1]; at 50.0 µM),"growth inhibition [2, 7]","growth inhibition [2, 8]",growth inhibition ([2]; at 50.0 µM),"growth inhibition [3, 7]","growth inhibition [3, 8]",growth inhibition ([3]; at 50.0 µM),"growth inhibition [4, 7]","growth inhibition [4, 8]",growth inhibition ([4]; at 50.0 µM),"growth inhibition [5, 7]","growth inhibition [5, 8]",growth inhibition ([5]; at 50.0 µM),"growth inhibition [6, 7]","growth inhibition [6, 8]",growth inhibition ([6]; at 50.0 µM)
Cc1c(Cl)cccc1NC(=O)CC1Sc2ccccc2NC1=O (configuration not stated),23% (inactive),83% (active),-1.35% (inactive) and 51.1% (inactive),-7% (inactive),52% (inactive),-6.7% (inactive) and 44.2% (inactive),2% (inactive),38% (inactive),-22.2% (inactive) and 55% (inactive),8% (inactive),49% (inactive),-1.1% (inactive) and 27.8% (inactive),4% (inactive),83% (active),1.6% (inactive) and 49.8% (inactive),-1% (inactive),77% (active),6.5% (inactive) and 83% (active)
CN1C(c2ccccc2)CC(=NO)CC1c1ccccc1 (configuration not stated),18% (inactive),58% (inactive),24.6% (inactive) and 93.9% (active),1% (inactive),45% (inactive),6.35% (inactive) and 27.3% (inactive),6% (inactive),58% (inactive),3.9% (inactive) and 82.2% (active),-12% (inactive),20% (inactive),5.8% (inactive) and 32.3% (inactive),7% (inactive),23% (inactive),-7.15% (inactive) and 62% (inactive),-1% (inactive),41% (inactive),30.4% (inactive) and 85.2% (active)
CCCc1cc(=O)oc2c3c(c4c(c12)OC(C)(C)CC4)O[C@@H](C)[C@H](C)[C@H]3O,8% (inactive),90% (active),-6.95% (inactive) and 80.1% (active),-20% (inactive),95% (active),-18.8% (inactive) and 90% (active),-1% (inactive),93% (active),3.65% (inactive) and 89.6% (active),21% (inactive),94% (active),10.9% (inactive) and 88.7% (active),0% (inactive),92% (active),16.3% (inactive) and 87.8% (active),-6% (inactive),93% (active),8.05% (inactive) and 85.9% (active)
COc1cccc(NC(=S)N2CCCCC2)c1,-158% (inactive),-160% (inactive),38.4% (inactive),-51% (inactive),-58% (inactive),-0.45% (inactive),-69% (inactive),-61% (inactive),-8.25% (inactive),-69% (inactive),-102% (inactive),-82.4% (inactive),-60% (inactive),-58% (inactive),14.7% (inactive),-132% (inactive),-151% (inactive),20.9% (inactive)
CCOc1ccc(NC(=O)C(=O)NO)cc1,7% (inactive),73% (active),83% (active),-25% (inactive),59% (inactive),71.8% (active),10% (inactive),67% (inactive),74% (active),6% (inactive),26% (inactive),52% (inactive),-8% (inactive),85% (active),79.5% (active),-14% (inactive),87% (active),79.7% (active)
OC(CN1CCCCC1)c1cc(-c2ccc(Cl)cc2)nc2cc(Cl)ccc12 (configuration not stated),-6% (inactive),99% (active),90.5% (active),-13% (inactive),100% (active),92.7% (active),-4% (inactive),100% (active),99.5% (active),-7% (inactive),99% (active),95.6% (active),-7% (inactive),99% (active),99.4% (active),18% (inactive),99% (active),99.2% (active)
CC1(C)N(OC2CCCCO2)C(c2ccccc2)C(c2ccccc2)=[N+]1[O-] (configuration not stated),18% (inactive),24% (inactive),34% (inactive),12% (inactive),21% (inactive),3.05% (inactive),18% (inactive),18% (inactive),-13.7% (inactive),17% (inactive),27% (inactive),7.4% (inactive),19% (inactive),25% (inactive),-23% (inactive),21% (inactive),24% (inactive),-6.55% (inactive)
Cc1cc([N+](=O)[O-])c(C)c2c1[nH]c1ccc(O)cc12,52% (inactive),93% (active),87% (active),46% (inactive),94% (active),88.8% (active),23% (inactive),94% (active),88.2% (active),50% (inactive),96% (active),85.5% (active),78% (active),96% (active),88.8% (active),73% (active),95% (active),82.7% (active)
O=C1C=C(c2c(O)ccc3ccccc23)c2ccccc2C1=O,48% (inactive) and 29% (inactive),98% (active),98.9% (active) and 85.8% (active),73% (active) and 21% (inactive),99% (active) and 98% (active),98.8% (active) and 85% (active),80% (active) and 40% (inactive),98% (active),84.8% (active) and 89.8% (active),59% (inactive) and 36% (inactive),99% (active) and 98% (active),98.7% (active) and 89.3% (active),46% (inactive) and 40% (inactive),99% (active) and 97% (active),98.7% (active) and 90.3% (active),94% (active) and 73% (active),98% (active) and 97% (active),98.7% (active) and 90.2% (active)
CC(C)OC(=S)SSC(=S)OC(C)C,5% (inactive) and 11% (inactive),99% (active) and 98% (active),99.4% (active),4% (inactive) and 0% (inactive),100% (active) and 98% (active),99.5% (active),1% (inactive) and 9% (inactive),99% (active) and 100% (active),99.3% (active),33% (inactive) and 9% (inactive),94% (active) and 84% (active),98.4% (active),7% (inactive) and 2% (inactive),99% (active) and 100% (active),99% (active),-1% (inactive) and 18% (inactive),99% (active) and 94% (active),98.3% (active)
CC(=O)NC1CCC(C2CCCCC2)CC1C1CCCCC1 (configuration not stated),-2% (inactive),85% (active),93.6% (active),-1% (inactive),87% (active),95.7% (active),4% (inactive),93% (active),90.7% (active),1% (inactive),82% (active),89.7% (active),3% (inactive),86% (active),95% (active),-1% (inactive),86% (active),92% (active)
CCN1/C(=C/C=C/C=C/c2sc3ccccc3[n+]2CC)Sc2ccccc21,97% (active),25% (inactive),56.1% (inactive) and 66.5% (inactive),98% (active),28% (inactive),64.7% (inactive) and 70.8% (active),96% (active),11% (inactive),79.5% (active) and 58.2% (inactive),93% (active),28% (inactive),67.7% (inactive) and 65.2% (inactive),97% (active),1% (inactive),53.8% (inactive) and 52.5% (inactive),96% (active),14% (inactive),54.5% (inactive) and 43.6% (inactive)
CCCCCCC(C(=O)OCC)N1C(=O)c2ccccc2S1(=O)=O (configuration not stated),-3% (inactive),36% (inactive),2.55% (inactive),-5% (inactive),10% (inactive),21.7% (inactive),-4% (inactive),65% (inactive),30.5% (inactive),-3% (inactive),16% (inactive),12.2% (inactive),10% (inactive),55% (inactive),88.5% (active),5% (inactive),36% (inactive),61.9% (inactive)
COc1ccc(-c2c(C#N)c(-c3ccc(C)cc3)n(NS(=O)(=O)c3ccccc3)c(=O)c2C#N)cc1,94% (active),97% (active),40.5% (inactive),42% (inactive),94% (active),49.8% (inactive),41% (inactive),75% (active),50.8% (inactive),49% (inactive),58% (inactive),66% (inactive),47% (inactive),56% (inactive),39.6% (inactive),91% (active),95% (active),43% (inactive)
